Measurements: PubChem BioAssay AID2762 (National Center for Advancing Translational Sciences (NCATS), 2010)
Inconclusive results are not listed. Activity calls are given as the source filed them. Calls follow the shape of the dose curve; as a rule, active = well fitted inhibition curve with a large enough effect; inconclusive = small, poorly fitted or top-dose-only effect, or effect the other way; inactive = no such curve, though single readings can be large or run the other way.

target: Nuclear receptor ROR-gamma (Mus musculus) (UniProt P51450); experiment: Concentration response confirmation assay for inhibitors of ROR gamma transcriptional activity; conditions: Drosophila S2 Gal4-RORgamma UAS-luciferase, 20 h; series mostly up to 46.1 µM; activity change, negative = inhibition: at the top concentration
Sequence (P51450 whole entry, looked up, the tested form may be a part): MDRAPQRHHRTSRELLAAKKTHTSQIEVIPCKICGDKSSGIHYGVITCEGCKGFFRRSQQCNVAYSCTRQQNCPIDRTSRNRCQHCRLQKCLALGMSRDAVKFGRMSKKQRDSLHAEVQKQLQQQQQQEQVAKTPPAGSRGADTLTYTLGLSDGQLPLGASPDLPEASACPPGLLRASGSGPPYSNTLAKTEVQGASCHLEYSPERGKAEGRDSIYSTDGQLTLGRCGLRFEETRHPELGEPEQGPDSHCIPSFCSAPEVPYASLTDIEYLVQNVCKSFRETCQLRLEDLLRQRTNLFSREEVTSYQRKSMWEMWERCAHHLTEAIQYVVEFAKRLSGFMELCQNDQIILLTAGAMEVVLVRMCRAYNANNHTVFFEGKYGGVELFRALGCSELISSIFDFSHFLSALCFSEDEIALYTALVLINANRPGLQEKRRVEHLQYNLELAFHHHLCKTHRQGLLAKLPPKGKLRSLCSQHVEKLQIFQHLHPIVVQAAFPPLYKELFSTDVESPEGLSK
Description: NIH Molecular Libraries Probe Production Network [MLPCN] NIH Chemical Genomics Center [NCGC] MLPCN Grant: R03 DA026211-01 Assay Provider: Dan Littman, New York University Assay Overview: The retinoic acid-related orphan receptor (ROR) gamma is a transcription factor that has a central role in the differentiation of Th17 cells, a subset of T helper cells that secrete the inflammatory cytokines IL-17, IL-17F, and IL-22. Th17 cells have been implicated in graft versus host disease, autoimmune disease and asthma. ROR gamma is induced in naive T helper cells in the presence of TGF-beta combined with IL-6, IL-21, or IL-23, and thereafter directs the expression of the Th17 lineage cytokines. To study the mechanism of action of ROR gamma, an insect cell-based assay was screened. This Drosophila Schneider cell line was stably transfected with two vectors: a gene expressing a fusion of the Gal4 DNA binding domain and ROR gamma transactivation domain under the control of the metallothionine promoter and a Photinus luciferase reporter regulated by the Gal4 binding site enhancer, UAS. […] Small molecule inhibitors of ROR gamma activity are detected by a decrease in luciferase reporter activity.
Assay Protocol Summary: For screening, 600 cells in 4 uL/well were dispensed into white solid 1536-well plates (Grenier) using a solenoid-based dispenser. Following transfer of 23 nL compound or DMSO vehicle by a pin tool, the plates were incubated 1 hr at ambient temperature, and 1 uL/well copper sulfate (700 uM final concentration) was added. The plates were centrifuged 15 s at 1000 RPM and incubated 20 hr at ambient temperature. After addition of 1.5 uL Photinus luciferase detection reagent, the plates were incubated 10 min at ambient temperature and then read by an ViewLux (Perkin Elmer) to detect luminescence. Keywords: NIH Roadmap, MLPCN, MLI, MLSMR, qHTS, NCGC, qHTS, nuclear hormone receptor, retinoic acid-related orphan receptor, ROR gamma

Row | SMILES | Potency | activity change, negative = inhibition
1 | O=C(Nc1ncc(Cc2ccccc2)s1)C1=NCCN1 | 9.96 µM (active) | 
2 | Cn1ncnc2c(=O)n(C)c(=O)nc1-2 | 0.996 µM (active) | 
3 | Cc1nc2ccccc2c(=O)n1-c1cc([N+](=O)[O-])cc([N+](=O)[O-])c1 |  | 39.9% (inactive)
